Compounds without any hit were thinned out: in the full panel of roughly 83,000, 20% have a hit.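 Single-dose data. Exposure time 48 hours. Values below 10 considered active.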 A number with no mark means an inactive call. Calls of active or inactive are those of the source.
Key:
Test in all cases: NCI-60 one-dose screen, 48 h (100 = growth as untreated, 0 = no growth, -100 = all killed)
Settings in all cases: 10 µM unless noted
[1] = system: NCI/ADR-RES ovarian
[2] = system: T-47D breast
[3] = system: BT-549 breast
[4] = system: MDA-MB-435 melanoma
[5] = system: SW-620 colon
[6] = system: MCF7 breast
[7] = system: HCT-116 colon
[8] = system: HCC-2998 colon
[9] = system: KM12 colon

For `O=C(O)C(Cl)(Cl)C(F)(F)F`, the growth [1] was 102%, the growth [2] was 106% and the growth [3] was 96.9%. The growth [4] was 97.7%, the growth [5] was 94.7% and the growth [6] was 99.6%. For the same molecule, the growth [7] was 105%, the growth [8] was 99.9% and the growth [9] was 102%.
In the case of `O=C1N[C@@H]2[C@@H](O)[C@@H](O)[C@H](O)C[C@H]2c2cc3c(c(O)c21)OCO3`, the growth [1] is reported as 1.95% (active), the growth [2] is reported as -8.46% (active) and the growth [3] is reported as -12.5% (active). For the same molecule, the growth [4] was -42.2% (active), the growth [5] was -0.0451% (active) and the growth [6] was 1.73% (active). For the same molecule, the growth [7] was -1.49% (active), the growth [8] was -22.8% (active) and the growth [9] was -11.5% (active).
Molecule `COC(=O)[C@@H](NC(=O)c1cn(CCC2CCCCC2)c2ccccc12)C(C)(C)C` has a growth [1] of 73.6%, a growth [2] of 61.9% and a growth [3] of 84.1%. It also gave a growth [4] of 83.3%, a growth [5] of 86.3% and a growth [6] of 75%. It also gave a growth [7] of 64.2%, a growth [8] of 86.3% and a growth [9] of 69.8%.
`CCCCN1CCCC[C@@H]1C(=O)N[C@H](C(=O)N(C)[C@H](C[C@@H](OC(C)=O)c1nc(C(=O)NC2CCC(C(=O)OC)CC2)cs1)C(C)C)C(C)C` (some centres not stated) gave a growth [1] of 41.2%, a growth [2] of 27.4% and a growth [3] of 40.1%. For the same molecule, the growth [4] was -43.9% (active), the growth [5] was 19.5% and the growth [6] was 24.6%. For the same molecule, the growth [7] was 14%, the growth [8] was 67.6% and the growth [9] was 24.6%.
With `COC(=O)[C@@H](C)C[C@H](Cc1cn(C)c2ccccc12)NC(=O)c1csc([C@@H](C[C@H](C(C)C)N(C)C(=O)[C@@H](NC(=O)[C@H]2CCCCN2C)C(C)C)OC(C)=O)n1` the growth [1] was 20.7%, the growth [2] was 67.7% and the growth [3] was -15.9% (active). For the same molecule, the growth [4] was -41.5% (active), the growth [5] was 26.8% and the growth [6] was 17.8%. The growth [7] was 6.08% (active), the growth [8] was 17.3% and the growth [9] was 9.11% (active).
`Clc1ccc(CO/N=C(\Cn2ccnc2)c2ccc(Cl)cc2Cl)c(Cl)c1` was tested, and the growth [1] was -12.2% (active), the growth [2] was 101% and the growth [3] was -44% (active). For the same molecule, the growth [4] was -13.2% (active), the growth [5] was 8.71% (active) and the growth [6] was 0.337% (active). The growth [7] was -79.3% (active), the growth [8] was 3.92% (active) and the growth [9] was -1.07% (active).
With `O=P(Oc1ccc(Cl)cc1)(N1CC1)N1CC1` the growth [1] was 101%, the growth [2] was 106% and the growth [3] was 92.8%. The growth [4] was 109%, the growth [5] was 89.3% and the growth [6] was 67.4%. It also gave a growth [7] of 84%, a growth [8] of 88.5% and a growth [9] of 110%.
For `COC(=O)[C@@H](C)C[C@H](Cc1ccccc1)NC(=O)c1nc([C@@H](C[C@H](C(C)C)N(C)C(=O)[C@@H](NC(=O)[C@H]2CCCCN2C)C(C)C)OC(C)=O)sc1C`, the growth [1] was 16.5%, the growth [2] was 66.1% and the growth [3] was -23.4% (active). For the same molecule, the growth [4] was -31.5% (active), the growth [5] was 20.1% and the growth [6] was 12.3%. The growth [7] was 2.54% (active), the growth [8] was 13.8% and the growth [9] was 8.06% (active).
`CCOC(=O)C(Cc1ccc(N(CCCl)CCCl)cc1)NC(=O)C(CC(C)C)NC(C)=O` (configuration not stated) showed a growth [1] of 46.6%, a growth [2] of 22.5% and a growth [3] of 65%. The growth [4] was 44.4%, the growth [5] was 9.17% (active) and the growth [6] was 21.3%. It also gave a growth [7] of 23.6%, a growth [8] of 50.8% and a growth [9] of 71.6%.
In the case of `COC(=O)C1CCC(NC(=O)c2csc([C@@H](C[C@H](C(C)C)N(C)C(=O)[C@@H](NC(=O)[C@H]3CCCCN3C)C(C)C)OC(C)=O)n2)CC1` (some centres not stated), the growth [1] is reported as 11.8%, the growth [2] is reported as 64.4% and the growth [3] is reported as -20.7% (active). For the same molecule, the growth [4] was -48.5% (active), the growth [5] was 28.1% and the growth [6] was 19.4%. For the same molecule, the growth [7] was 5.04% (active), the growth [8] was 20.2% and the growth [9] was 9.7% (active).
In the case of `Cc1ccc(C(Cc2ccccc2)NCCO)cc1` (configuration not stated), the growth [1] is reported as 100%, the growth [2] is reported as 67.7% and the growth [3] is reported as 69.3%. The growth [4] was 99.1%, the growth [5] was 104% and the growth [6] was 93.4%. The growth [7] was 90%, the growth [8] was 99.9% and the growth [9] was 90%.
In the case of `COc1ccc(C/C(C)=C(\c2ccc(OCCN3CCOCC3)cc2)c2ccc(OC(=O)Cc3ccccc3)cc2)cc1`, the growth [1] is reported as 5.39% (active), the growth [2] is reported as -48.5% (active) and the growth [3] is reported as -70.4% (active). For the same molecule, the growth [4] was -58.9% (active), the growth [5] was -63% (active) and the growth [6] was -53.1% (active). For the same molecule, the growth [7] was -89.7% (active), the growth [8] was -64.3% (active) and the growth [9] was -35.2% (active).
For `O=C1C(N2CC2)=C(N2CC2)C(=O)C(N2CC2)=C1N1CC1`, the growth [1] was -27.7% (active), the growth [2] was 30.5% and the growth [3] was -34.2% (active). The growth [4] was -74.7% (active), the growth [5] was 0.521% (active) and the growth [6] was -46.1% (active). For the same molecule, the growth [7] was -79.2% (active), the growth [8] was -94.9% (active) and the growth [9] was -58.6% (active).

Reference: PubChem BioAssay (NCI)
